These compounds were tested on TESK1. Settings: concentration: 1 μM, replicates: in singlicate; n = 1.
With `Cn1cc(-c2cnc(N)c3c(-c4ccc5c(c4)CCN5C(=O)Cc4ccccc4)csc23)cn1` [GSK2593074] the “%Inh” value was 53%. With `CN(C)CCNS(=O)(=O)c1ccc(-c2ccnc3[nH]ccc23)cc1` [GSK977620] the “%Inh” value was 74%. For `O=C(Nc1n[nH]c2nc(-c3cccc(O)c3)ccc12)C1CC1` [SB-711805], the “%Inh” value was 0%. With `Nc1cccc(-c2ccc3c(N)n[nH]c3c2)c1` [GSK2193613] the “%Inh” value was 29%. For `Cl.O=C(Nc1ccc(Oc2ccc3[nH]c(NC(=O)c4ccco4)nc3c2)cc1)Nc1cc(C(F)(F)F)ccc1F` [GW683134], the “%Inh” value was 36%. For `COc1cccc2c(-c3ccncc3)c(-c3ccc(F)cc3)nn12` [GW468513], the “%Inh” value was 0%. `COc1cc(Nc2ccnc3cc(-c4ccncc4)ccc23)cc(OC)c1OC.Cl` [GW494610] was tested, and the “%Inh” value was 73%. With `O=C(O)C(F)(F)F.O=c1[nH]ccc2nc(N[C@@H]3CCNC3)nc(Nc3ccc4c(c3)S(=O)(=O)CC4)c12` [GSK2181306] the “%Inh” value was 0%. For `Cl.N#CCc1ccc(Nc2nccc(Nc3ccc(Oc4ccccc4)cc3)n2)cc1` [GW639905], the “%Inh” value was 56%. With `Cc1ccc(O)cc1Nc1ccnc2cc(-c3ccc(CN4CCCCC4)o3)ccc12` [GW557777] the “%Inh” value was 0%. For `Cl.Cl.NC(CNC(=O)c1cc(Br)c(-c2ccnc3[nH]ccc23)s1)c1ccccc1` (stereo not shown) [GSK1322949], the “%Inh” value was 37%. In the case of `CN(c1ccc2c(c1)nc(NCc1ccccc1)n2C)c1ccnc(Nc2ccc(CS(C)(=O)=O)cc2)n1.Cl` [GW811603], the “%Inh” value is reported as 0%. For `Cc1ccc(O)cc1Nc1ccnc2ccc(C(C)(C)C)cc12` [GW856805], the “%Inh” value was 0%. In the case of `COC(=O)Nc1nc2ccc(Oc3ccc(NC(=O)Nc4cc(C(F)(F)F)ccc4F)cc3)cc2[nH]1.Cl` [GW654607], the “%Inh” value is reported as 0%. With `Cn1cc(-c2ccc3c(c2)CCN3C(=O)Cc2cc(F)cc(C(F)(F)F)c2)c2c(N)ncnc21` [GSK2635225] the “%Inh” value was 26%. In the case of `COc1cccc(CC(=O)N2CCc3cc(-c4cn(C)c5ncnc(N)c45)ccc32)c1` [GSK2608899], the “%Inh” value is reported as 21%. In the case of `N#Cc1cnc2cc(-c3cnc(CNCCN4CCOCC4)s3)ccc2c1Nc1ccc(Oc2ccccc2)cc1` [GW664114], the “%Inh” value is reported as 6%. `O=C(Nc1n[nH]c2cc(-c3cccs3)ccc12)C1CC1` [SB-731284] was tested, and the “%Inh” value was 0%. With `CN(C)CCOc1ccc(-c2cc(-c3ccc(Cl)c(O)c3)c(-c3ccncc3)[nH]2)cc1.Cl.Cl` [SB-684387] the “%Inh” value was 19%. With `Cc1cccc(Nc2nc(NCCN)ncc2C(N)=O)c1` [GSK1292139] the “%Inh” value was 0%. `COC(=O)Nc1nc2cc(Oc3ccc(NC(=O)Nc4cccc(SC)c4)cc3)ccc2[nH]1.Cl` [GW697999] was tested, and the “%Inh” value was 3%. With `Nc1ncnc2scc(-c3ccc(NC(=O)Cc4cc(F)ccc4F)cc3)c12.O=C(O)C(F)(F)F` [SB-731254-M] the “%Inh” value was 51%. With `CC(C)c1nc(-c2ccc(F)c(NS(=O)(=O)c3c(F)cccc3F)c2)c(-c2ccnc(Nc3ccc(N4CCOCC4)nc3)n2)s1` [GSK1804250] the “%Inh” value was 96.2%. `NCCC(NC(=O)c1cc(Br)c(-c2ccnc3[nH]ccc23)s1)c1ccccc1.O=C(O)C(F)(F)F.O=C(O)C(F)(F)F` (stereo not shown) [GSK1307810] was tested, and the “%Inh” value was 6%. In the case of `COc1ccc(NC(=O)c2ccoc2)cc1-c1ccc(C(=O)NCC2CC2)cc1` [GW810437], the “%Inh” value is reported as 6%.
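Also: KINOMEscan kinase panel screen.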
